Test results published in PubChem BioAssay AID2284088 (EPA ToxCast).
Active and inactive are the calls of the source. How the source made its calls: active means hit-call score of the fitted dose curve at least 0.9, where 1 is the maximum; inactive means score below 0.9.

Biological target: human FLT4 Receptor Tyrosine Kinase, FLT4 (gene 2324) (UniProt P35916)
Experiment: ERF_FR_ENZ_hFLT4: Eurofins (ERF) Enzymatic Radiometric [Km ATP] KinaseProfiler LeadHunter Assay for human FLT4 Receptor Tyrosine Kinase
Protocol: ERF_FR_ENZ_hFLT4 is a biochemical, single-readout assay that uses extracted gene-proteins in a cell-free assay. Measurements were taken 1.5 hour after chemical dosing in a 96-well plate. See FLT4 Human RTK Kinase Enzymatic LANCE Assay [Km ATP], Cerep.ERF_FR_ENZ_hFLT4 is an assay component calculated from the ERF_FR_ENZ_hFLT4 assay. It is designed to measure enzyme activity using a type of enzyme reporter as detected by fluorescence intensity with LANCE technology.Data from the assay component ERF_FR_ENZ_hFLT4 was analyzed at the assay endpoint, ERF_FR_ENZ_hFLT4, in the positive analysis fitting direction relative to DMSO as the negative control and baseline of activity. Using a type of enzyme reporter, loss-of-signal activity can be used to understand changes in enzymatic activity as they relate to gene FLT4. To generalize the intended target to other relatable targets, this assay endpoint is annotated to the kinase intended target family, where the subfamily is receptor tyrosine kinase.
Flt4 (h) is incubated with 8 mM MOPS pH 7.0, 0.2 mM EDTA, 500 uM […], 10 mM MgAcetate and [gamma-33P]-ATP (specific activity and concentration as required). The reaction is initiated by the addition of the Mg/ATP mix. After incubation for 40 minutes at room temperature, the reaction is stopped by the addition of phosphoric acid to a concentration of 0.5%. […]

Sequence of human FLT4 Receptor Tyrosine Kinase, FLT4 (gene 2324) (P35916 whole entry, looked up): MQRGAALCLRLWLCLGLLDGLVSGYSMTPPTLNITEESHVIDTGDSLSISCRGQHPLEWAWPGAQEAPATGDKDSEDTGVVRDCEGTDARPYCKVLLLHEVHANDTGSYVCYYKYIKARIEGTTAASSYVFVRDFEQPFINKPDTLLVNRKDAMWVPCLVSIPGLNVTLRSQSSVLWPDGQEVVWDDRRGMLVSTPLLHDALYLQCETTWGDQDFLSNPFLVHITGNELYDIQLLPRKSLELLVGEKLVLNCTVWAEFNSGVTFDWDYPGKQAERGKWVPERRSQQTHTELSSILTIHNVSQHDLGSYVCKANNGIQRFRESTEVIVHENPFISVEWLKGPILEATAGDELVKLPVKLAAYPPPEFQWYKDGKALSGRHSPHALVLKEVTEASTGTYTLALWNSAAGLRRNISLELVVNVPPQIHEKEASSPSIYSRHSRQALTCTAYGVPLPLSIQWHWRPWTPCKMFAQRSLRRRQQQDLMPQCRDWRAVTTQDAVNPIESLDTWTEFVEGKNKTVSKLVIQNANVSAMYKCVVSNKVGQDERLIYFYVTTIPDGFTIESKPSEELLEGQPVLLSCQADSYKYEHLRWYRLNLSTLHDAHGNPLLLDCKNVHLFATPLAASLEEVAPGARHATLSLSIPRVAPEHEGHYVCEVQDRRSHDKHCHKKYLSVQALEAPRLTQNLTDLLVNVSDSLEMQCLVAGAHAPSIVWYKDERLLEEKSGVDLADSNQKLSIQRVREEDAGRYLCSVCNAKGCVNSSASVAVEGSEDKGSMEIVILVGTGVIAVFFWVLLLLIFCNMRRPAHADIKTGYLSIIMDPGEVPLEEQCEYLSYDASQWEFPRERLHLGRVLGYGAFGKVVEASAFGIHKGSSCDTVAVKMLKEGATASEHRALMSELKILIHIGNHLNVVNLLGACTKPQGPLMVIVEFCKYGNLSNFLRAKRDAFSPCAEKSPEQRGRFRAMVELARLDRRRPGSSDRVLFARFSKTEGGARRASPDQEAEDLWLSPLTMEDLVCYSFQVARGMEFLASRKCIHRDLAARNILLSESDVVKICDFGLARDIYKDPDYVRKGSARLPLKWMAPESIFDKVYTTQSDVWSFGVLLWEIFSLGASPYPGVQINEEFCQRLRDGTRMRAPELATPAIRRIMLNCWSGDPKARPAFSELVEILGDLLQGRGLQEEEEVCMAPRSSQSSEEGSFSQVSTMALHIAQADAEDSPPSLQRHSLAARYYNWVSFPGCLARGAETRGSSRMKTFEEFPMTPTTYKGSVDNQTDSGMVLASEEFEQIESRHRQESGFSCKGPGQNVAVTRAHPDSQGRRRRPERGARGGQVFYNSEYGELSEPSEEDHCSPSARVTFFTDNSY

Structure (SMILES)	AC50
O=C(/C=C/c1ccc(O)cc1)CC(=O)/C=C/c1ccc(O)cc1	1.91 µM (active)
